Shown are actives, neighbours in structure and some others; about 0.92% of the full set was active somewhere.
RECQ1 inh: blocks DNA unwinding by human RECQ1; AID 2549; RECQ1 DNA unwinding, red fluorescence kinetic read; Potency, µM (series often up to 57.3 µM), inactives show at the highest dose activity, negative = inhibition, most hits filed as inhibitors; P46063; hit rate 0.54% among 240,000;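 note: plate controls were vehicle for no effect and no enzyme for full effect; nearly all actives have a fitted effect of over 30% in size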
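RECQ1T1 50 nM; forked duplex (20 bp + 30-nt ss tails) 200 nM, ATP 2 mM final; pH 8.0, 2 mM MgCl2, 2.5 ug/ml poly(dI-dC); 15 min compound preincubation; discontinuous kinetic read over 2 h at RT.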
BLM helicase inh: inhibitors of human Bloom syndrome helicase BLM; P54132; recombinant BLM DNA unwinding, fluorescence dequenching; Potency, µM (titrated, usually from 56.1 µM), for inactives: at the highest dose activity change, negative = inhibition, hits mostly inhibitors; hit rate 0.2% among 350,000;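 note: plate controls were vehicle for no effect and no enzyme for full effect; nearly all actives have a fitted effect of over 35% in size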
TDP1 inh: inhibitors of human tyrosyl-DNA phosphodiesterase TDP1. Q9NUW8. recombinant TDP1, AlphaScreen DNA substrate cleavage. Potency, µM (highest dose often 130 µM), for inactives: at the highest dose activity change, negative = inhibition, hits mostly inhibitors. hit rate 0.28% among 350,000; note: nearly all actives have a fitted effect of over 40% in size
Target sequence (Q9NUW8 whole entry, looked up): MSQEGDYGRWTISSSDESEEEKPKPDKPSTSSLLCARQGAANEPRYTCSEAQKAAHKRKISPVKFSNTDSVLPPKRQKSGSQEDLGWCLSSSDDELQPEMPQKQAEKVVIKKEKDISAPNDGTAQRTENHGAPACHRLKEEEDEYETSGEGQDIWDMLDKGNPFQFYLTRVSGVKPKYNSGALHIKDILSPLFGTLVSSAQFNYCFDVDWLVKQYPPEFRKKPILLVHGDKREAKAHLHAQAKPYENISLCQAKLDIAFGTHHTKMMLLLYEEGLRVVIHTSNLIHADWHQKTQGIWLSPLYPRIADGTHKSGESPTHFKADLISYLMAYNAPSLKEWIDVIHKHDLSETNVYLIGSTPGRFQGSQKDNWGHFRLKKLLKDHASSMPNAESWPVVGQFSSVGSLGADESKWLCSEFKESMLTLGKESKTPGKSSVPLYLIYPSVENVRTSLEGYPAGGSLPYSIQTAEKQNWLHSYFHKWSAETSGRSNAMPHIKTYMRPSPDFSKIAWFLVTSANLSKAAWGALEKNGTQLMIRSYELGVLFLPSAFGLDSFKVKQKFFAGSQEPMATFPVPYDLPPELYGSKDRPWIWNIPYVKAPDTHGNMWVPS
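Recombinant human Tdp1 (E. coli-expressed, 1 nM final) preincubated with compounds 15 min at room temperature, then 5'-biotin/3'-phosphotyrosine-FITC DNA substrate (15 nM final) added for 5 min. AlphaScreen beads (10 ug/ml final) added 10 min; cleavage lowers signal.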
FEN1 inhibitor: blocks human flap endonuclease 1. Recombinant FEN1 flap cleavage, fluorescence, 15 min. AID 588795. Potency, µM (titrated, usually from 114 µM), inactives show at the highest dose activity change, negative = inhibition, most hits filed as inhibitors. P39748. hit rate 0.35% among 390,000; note: nearly all actives have a fitted effect of over 65% in size
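Concentration–response screening of FEN1 (10 nM): 15 min compound preincubation at room temperature, reaction started with 50 nM substrate and read at 0 and 15 min. Corrected, normalized data were fitted by a four-parameter Hill equation.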
APE1 inh-1: APE1 (human) endonuclease inhibition | recombinant APE1, TAMRA/BHQ-2 abasic DNA cleavage fluorescence | Potency, µM (doses to about 65.8 µM), for the others: top-dose activity change, negative = inhibition, usual class: inhibitors | hit rate 0.35% among 350,000 | AID 2517;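 note: plate controls were vehicle for no effect and reference inhibitor for full effect; nearly all actives have a fitted effect of over 55% in size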
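Quantitative HTS: incision of a TAMRA/BHQ-2 double-stranded substrate bearing a tetrahydrofuran abasic site by 0.75 nM APE1 raises fluorescence. Substrate 50 nM final, added after 15 min compound preincubation at room temperature; progress as third-minus-first kinetic read difference.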
DNA dye displace: displaces fluorescent dye from DNA, flagging APE1 artifacts; Potency, µM (doses to about 28.5 µM), without a hit: at the top dose activity change, negative = inhibition, hits mostly inhibitors; shares compounds with APE1 inh-1; hit rate 7% among 480; DNA fluorescent dye displacement counterscreen, fluorescence;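 note: loss of thiazole orange fluorescence as the dye is displaced from duplex DNA; 0% = ThO with dsDNA and no compound and -100% = ThO without dsDNA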
Endo IV inh: blocks E. coli endonuclease IV DNA cleavage; shares compounds with APE1 inh-1; Potency, µM (series often up to 27.1 µM), without a hit: at the top dose activity change, negative = inhibition, most hits filed as inhibitors; E. coli Endo IV, fluorogenic AP-site DNA cleavage; hit rate 4% among 560; AID 2565;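 note: plate controls were uninhibited enzyme wells for no effect and no enzyme buffer wells for full effect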
APE1 inh-2: APE1 (human) endonuclease inhibition, confirmation. shares compounds with APE1 inh-1. purified APE1, fluorogenic abasic-site DNA cleavage. Potency, µM (titrated, usually from 57.1 µM), for the others: at the top dose activity change, negative = inhibition, hits mostly inhibitors. hit rate 44% among 750. AID 2572; note: nearly all actives have a fitted effect of over 30% in size
APE1 FP inh: APE1 (human) DNA binding inhibition, fluorescence polarization; hit rate 7% among 480; shares compounds with APE1 inh-1; APE1 binding to TAMRA-labelled double-stranded DNA, fluorescence polarization displacement; AID 2573; Potency, µM (highest dose often 28.5 µM), without a hit: at the top dose activity, negative = inhibition, most hits filed as inhibitors
* hit, by the source's call; i = inactive; ? = inconclusive; / = not tested or not shown; [ ] = dose if it differs, or a comment. Calls come from the whole dose curve; as a rule, active = well fitted curve in the direction sought with a large enough effect; inconclusive = small, poorly fitted or top-dose-only effect, or another doubt; inactive = no such curve, though single readings can be large; an effect the other way counts as inactive or inconclusive. Unless noted, % is set by controls: 0 for no effect and ±100 for the full control effect; potency is the fitted concentration of half-maximal effect.

SMILES	RECQ1 inh	BLM helicase inh	TDP1 inh	FEN1 inhibitor	APE1 inh-1	DNA dye displace	Endo IV inh	APE1 inh-2	APE1 FP inh
Cc1ccc(CNC(=O)c2cc(C)nc3c2c(C)nn3-c2ccc(C)cc2)cc1	/	3%	5%	1%	/	/	/	/	/
O=C1NN(c2ccccc2)C(=O)/C1=C/c1ccc(-c2ccc(Cl)c(C(=O)O)c2)o1	?	-11%	16µM*	?	13µM*	?	-4%	22µM*	?
CCSC1=NSC2=NC(=O)/C(=C\c3coc4ccccc4c3=O)C(=N)N12	-5%	-15%	-5%	?	-2%	/	/	/	/
CCOc1ccccc1Nc1sc(C(=O)c2ccc(Cl)cc2)c(N)c1S(=O)(=O)c1ccccc1	/	-4%	1%	-9%	/	/	/	/	/
Cc1ccc(C(=O)N/N=C/c2ccc(-c3ccccc3[N+](=O)[O-])o2)cn1	-10%	-21%	5%	-20%	-1%	/	/	/	/
CC(C)(C)C(=O)[C@@H]1[C@@H]2C(=O)N(Cc3ccccc3)C(=O)[C@@H]2[C@H]2c3ccccc3C=CN12	-24%	-12%	71µM*	/	?	/	/	-14%	/
O=C(OC1Cc2c(O)cc(O)cc2OC1c1cc(O)c(O)c(O)c1-c1c(C2Oc3cc(O)cc(O)c3CC2OC(=O)c2cc(O)c(O)c(O)c2)cc(O)c(O)c1O)c1cc(O)c(O)c(O)c1 (configuration not stated)	4.5µM*	7.9µM*	/	/	0.13µM*	/	28µM*	0.32µM*	/
C=C(C)CC1N(c2cccc(OC)c2)C(=O)C2C(C(=O)O)C3C=CC21O3 (configuration not stated)	-8%	0%	3%	-15%	-2%	/	/	/	/
CCC(=O)Oc1ccc2c(c1)CC[C@@H]1[C@@H]2CC[C@]2(C)[C@@H](OC(=O)CC)CC[C@@H]12	/	/	/	/	-4%	/	/	/	/
Cc1nc(N)sc1-c1csc(Nc2ncccn2)n1	-5%	-20%	89µM*	?	?	/	/	?	/
CC(C)C(=O)Nc1ccc(/C=C2\C=Cc3ccccc32)cc1	/	/	/	-7%	/	/	/	/	/
O=C(CN1C(=O)/C(=C\c2ccco2)SC1=S)Nc1ccc(O)cc1C(=O)O	/	5%	-13%	-6%	-39%	/	/	/	/
CC1=CCC(C(=O)O)C(C(=O)Nc2ccc(-c3nc4ccc(C)cc4s3)cc2)C1 (configuration not stated)	-26%	-7%	25µM*	-2%	?	/	/	-28%	/
CC1=NN(c2ccccc2)C(=O)/C1=C\C=C1/N(C)c2ccccc2C1(C)C	-9%	-6%	8%	?	-3%	/	/	/	/
COc1ccc(F)c(Cn2cnc3c(cnn3C(C)(C)C)c2=O)c1Cl	/	/	/	-10%	-6%	/	/	/	/
O=[N+]([O-])c1cc(/C=N\Nc2nccs2)ccc1O	11µM*	28µM*	?	/	7.1µM*	10µM*	16%	1.6µM*	8.9µM*
O=C(Nc1ccccc1)c1ccccc1NS(=O)(=O)c1ccc(Cl)s1	10%	-5%	0%	-2%	7%	/	/	/	/
Cc1ccc(C2CCN(C(=O)Nc3ccc(C)c(C)c3)C2)cc1 (configuration not stated)	/	1%	4%	3%	/	/	/	/	/
COc1c(O)cc2c(c1O)C(=O)CC(c1ccccc1)O2 (configuration not stated)	-10%	-3%	1%	/	25µM*	-3%	2%	-11%[24.4 µM]	0%
Cc1ccc(CN(C(=O)c2ccccc2)c2ccccn2)o1	/	-3%	7%	20%	/	/	/	/	/
COc1ccc2c(c1)c(=O)oc1cc(OCC(=O)N3CCC(C)CC3)ccc12	40µM*	-28%	/	?	16µM*	-9%	0%	5µM*	?
CC(C)N=c1scc(-c2cccs2)n1/N=C/c1ccc(O)c(O)c1O	-17%	-21%	12%	-19%	-7%	/	/	/	/
Cn1c(N)c(C(=O)COC(=O)c2cc(-c3ccco3)nc3ccccc23)c(=O)n(Cc2ccccc2)c1=O	?	-28%	0%	/	?	/	/	/	/
Cc1cc(/C=N/NC(=O)c2cccc(N(C)C)c2)c(C)n1-c1cc(C(=O)O)cc(C(=O)O)c1	i	4%	/	?	28µM*	-8%	8%	?	-5%
O=C(O)CCN1C(=O)/C(=C/c2cn(-c3ccccc3)nc2-c2cccs2)SC1=S	9%	-6%	-3%	?	-2%	/	/	/	/
SMILES	RECQ1 inh	BLM helicase inh	TDP1 inh	FEN1 inhibitor	APE1 inh-1	DNA dye displace	Endo IV inh	APE1 inh-2	APE1 FP inh
Oc1ccccc1Oc1c(F)c(F)nc(N2CCCC2)c1F	-25%	-23%	-1%	-10%	?	-9%	-1%	?	-6%
Cc1ccc2nc(NC(=O)CCCC(=O)O)sc2c1	i	-4%	/	-6%	?	-5%	4%	?	-27%
Oc1cc(O)c2c(c1)O[C@H](c1ccc(O)c(O)c1)[C@H](O)C2	-18%[25.9 µM]	-3%	-3%[21 µM]	15%	-9%	2%	137%	-6%[24.4 µM]	?
O=C(COC(=O)CCNS(=O)(=O)c1cccc(C(F)(F)F)c1)NC(=O)NC1CCCCC1	-11%	-6%	4%	-7%	?	-10%	0%	?	3%
O=c1cc(-c2ccc(O)cc2)oc2c(C3OCC(O)C(O)C3O)c(O)c(C3OC(CO)C(O)C(O)C3O)c(O)c12 (configuration not stated)	-15%	-12%	/	?	20µM*	-7%	-4%	4.5µM*	1%
COc1ccc(/C(O)=C2\C(=O)C(=O)N(Cc3ccco3)C2c2cc(OC)ccc2OC)cc1 (configuration not stated)	-8%	-8%	4%	-19%	-3%	/	/	/	/
O=C(CSc1nnc(SCc2ccc(Cl)cc2)s1)N/N=C/c1c[nH]c2ccccc12	i	?	22µM*	?	0%	/	/	-21%	/
O=c1c(-c2c(O)cc(O)c3c(=O)cc(-c4ccc(O)cc4)oc23)c(-c2ccc(O)cc2)oc2cc(O)cc(O)c12	13µM*	13µM*	/	50µM*	0.79µM*	14µM*	?	2µM*	0%
COc1ccc(-c2nnc3ccc(SCC(=O)NCc4ccco4)nn23)cc1	-28%	1%	79µM*	-12%	?	/	/	-10%	/
